KDM5B inhibitor: Primary screen for KDM5B Histone Demethylases FDH-coupled qHTS; Lysine-specific demethylase 5B (Homo sapiens), Q9UGL1; KDM5B demethylase, FDH-coupled NADH fluorescence (FDH is formaldehyde dehydrogenase); Potency, µM (top dose mostly 57.7 µM), actives largely listed as inhibitors; hit rate 2.6% among 220,000; active = well fitted inhibition curve with a large enough effect; note: 0% is about no effect; nearly all actives have a fitted effect of over 70% in size
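Inhibition is measured as reduced NADH fluorescence generation from FDH coupling to formaldehyde release. Truncated KDM5BΔAP at 200 nM final acts on H3K4me3 peptide (12.5 µM in substrate mix) in pH 7.5 HEPES buffer with Tween-20, 30 min, room temperature.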
Numbers without * were called inactive; i = inactive. The sample as a whole holds a higher share of hits than the screen did. Potency is the fitted concentration of half-maximal effect.

SMILES	KDM5B inhibitor
COc1ccc(NC(=O)Nc2ccc(C)n(CC(=O)N3CCCC(C)C3)c2=O)cc1 (stereo not drawn)	i
CCN(CC)S(=O)(=O)c1ccc(NC(=O)CN(c2ccc(F)c(Cl)c2)S(C)(=O)=O)cc1	i
COc1ccccc1CN1Cc2cc(NC(=O)Cc3ccc(F)cc3)ccc2OC(C)C1=O (stereo not drawn)	i
Cc1ccc(-c2cc3c(nc2-c2ccccc2)nc(C(=O)NCCN(C)C)n3C)cc1	i
Cn1ccc2c(C(=O)NCc3cccnc3)nc(-c3cccc(F)c3)cc21	22.4µM*
COc1ccc([S+](=O)([O-])c2nnn3c2nc(N2CCOCC2)c2ccccc23)cc1	79.4µM*
COc1cccc(CN2CCCC(Cc3ncc(C)n3Cc3ccccc3)C2)c1OC (stereo not drawn)	i
Fc1ccc(-c2noc([C@@H]3CCCN3Cc3ccccc3F)n2)nc1	i
CN(c1ncnc2scc(-c3ccc(Cl)cc3)c12)C1CC1	i
COc1ccc(-c2c(C)c3cc(OS(=O)(=O)c4ccccc4)ccc3oc2=O)cc1OC	i
COc1ccc(-c2ocnc2C(=O)Nc2ccccc2C)cc1	i
O=C(COc1ccc(F)cc1F)Nc1cccc2cccnc12	i
CCN1C(=O)C2(CCN(C(=O)COC)CC2)c2ccccc21	i
COCCCNC(=O)c1ccc2c(c1)n(Cc1cccc(F)c1)c(=O)c1ccnn12	28.2µM*
COc1ccc(CN(C)CC(=O)N(C)c2ccccc2C(=O)NCc2ccco2)cc1	i
Cc1cn2nc(C(=O)NCc3cccc(Cl)c3)cc2c(N2CCSCC2)n1	14.1µM*
C=CCn1c(-n2nc(CC)cc2CC)nc2c1c(=O)[nH]c(=O)n2C	i
CCS(=O)(=O)N1CCc2cc(C(=O)CSc3nnc(C)n3C3CC3)ccc21	i
CCOc1ccccc1C(=O)N[C@@H]1CN(c2ccncn2)C[C@H]1CO	i
COc1cc(F)ccc1-c1cn(C)c(=O)n2cc(COc3ccc(C(=O)O)cc3)nc12	i
COc1ccc([C@H]2C[C@@H](O)[C@@H](O)[C@@H]2NCc2cnc3ccccc3c2)cc1	i
CN(C(=O)c1ccc(NC(=O)C2CC2)cc1)C1CCCCC1	i
COc1cccc(C(=O)Oc2ccc(F)cc2C(=O)/C=C/c2ccc(F)cc2)c1	i
CCCCN(C(=O)c1cccnc1OCC)c1c(N)n(Cc2ccccc2)c(=O)[nH]c1=O	i
O=C(Nc1cccc(F)c1)Nc1ccc(=O)n2c1[C@@H]1C[C@@H](CN(C(=O)COc3ccccc3)C1)C2	i
SMILES	KDM5B inhibitor
Cc1ccc(NC(=O)C2CC3CCCC(C2)C3=O)cc1 (stereo not drawn)	i
O=C(C1CC(=O)N(C2CC2)C1)N1CCC(Oc2cccnc2)CC1 (stereo not drawn)	i
CN(C)C[C@@H]1CN(c2ccncn2)C[C@H]1NC(=O)Cc1ccsc1	i
O=C(Cc1coc2cc3c(cc12)CCC3)OCCOc1ccccc1	i
CC(=O)N1C[C@@H](CN(C)C)[C@H](NC(=O)c2ccccc2OC(F)(F)F)C1	i
COc1ccccc1-c1cc(C(=O)N(C)C)c2cnn(C)c2n1	i
CC(C)C[C@@H]1N[C@H](C(=O)NCCN(C)C)Cc2cn(CC3CC3)c3cccc1c23	28.2µM*
C[S+](=O)([O-])Nc1cccc(N2C[C@@H]3C(C(=O)NC4CCOCC4)=NO[C@@H]3C2)c1	i
O=C(OCc1ccccc1)N1CCC2(C1)C(=NC1CCCC1)NC(=O)N2c1cccnc1 (stereo not drawn)	i
CCC(=O)N1CCN(c2nc3c(s2)CC(C(=O)Nc2ccc(F)cc2)CC3)CC1 (stereo not drawn)	i
Cc1cn2nc(C(=O)N3CCN(c4ccccc4F)CC3)cc2c(N2CCCC2)n1	31.6µM*
CCC(NC(=O)/C=C/c1ccccc1)c1cccs1 (stereo not drawn)	i
Cn1ccc2c(C(=O)NCc3cccnc3)nc(-c3cccc(O)c3)cc21	39.8µM*
COC[C@@H]1CN(Cc2c(F)cccc2F)C[C@H]1C(=O)NC1CC1	i
O=[S+]([O-])(c1ccc(Cl)cc1)c1nnn2c1nc(N1CCC(F)CC1)c1ccccc12	i
COc1ccc(-c2nc(C(C)C)nc3c2CCN(C(=O)c2ccccc2Cl)CC3)cc1	i
Cc1ccc(C(=O)NC(C(=O)N2CCCCC2)C2CCN(S(=O)(=O)C(C)C)CC2)cc1 (stereo not drawn)	i
CC(=O)Nc1cc(-c2cc(C(=O)NCc3cc(C)on3)c3c(c2)N(C)CCO3)ccn1	i
CC(NC(=O)c1nn(C)c(=O)c2ccccc12)c1ccc(Cl)cc1 (stereo not drawn)	i
CCOc1ccc(CN2C[C@@H](NC(=O)c3cccnc3)C[C@H]2CO)cc1	i
Cc1cn2nnc(C(=O)N3CCC(C(=O)Nc4ccc(C)c(Cl)c4)CC3)c2c(=O)[nH]1	i
CC(C)NC(=O)c1cc(-c2ccc(Br)cc2)nc2ccccc12	i
Cn1ccc2c(C(=O)NCc3cccnc3)nc(-c3cncnc3)cc21	i
O=C(CCc1c[nH]c2ccccc12)NC1CCc2nn(CC3CC3)c(=O)n2CC1 (stereo not drawn)	i
CCc1nc(-c2c3n(c(=O)n(Cc4cc(=O)n5ccccc5n4)c2=O)CCCC3)no1	22.4µM*
SMILES	KDM5B inhibitor
Fc1ccc(-c2nc(CSc3ccc4c(c3)OCCO4)cs2)cc1	i
O=C(c1ccccc1C(F)(F)F)N1CCC2(C1)C(=O)Nc1ccccc12 (stereo not drawn)	i
c1ccc(CN2CCC[C@H]2c2nc(-c3ccc(-n4ccnc4)nc3)no2)cc1	i
c1ccc(OCc2noc(CN3CC[C@@H]4CCCC[C@H]4C3)n2)cc1	i
CC(C)c1noc(-c2ccn3c(CNC(=O)Cc4ccc(F)cc4)nnc3c2)n1	i
COCc1ccc(CNC(=O)c2cccc(C#N)c2)cc1	i
CC(C)NC(=O)c1cc(-c2ccc(S(C)(=O)=O)cc2)nc2c1cnn2C	79.4µM*
COc1ccc(S(=O)(=O)Nc2ccc(Nc3cc(N4CCCC4)nc(C)n3)cc2)cc1C	i
C#CCNC(=O)c1nc(-c2ccc(Cl)nc2)c2cnccn12	112µM*
CNC(C)c1ccncc1 (stereo not drawn)	15.8µM*
Cc1cn2nc(C(=O)NCCc3cccs3)cc2c(N2CCSCC2)n1	14.1µM*
Cc1ccc(-c2ccc3nnc(CNC(=O)c4cccnc4)n3n2)cc1	31.6µM*
COc1cccc(Nc2ccc3c(n2)C(C)(C(=O)NCC2CC2)CN(C)C3)c1 (stereo not drawn)	35.5µM*
CNC(=O)c1ccc2c(c1)NC(C)(CCCCc1ccccc1)CO2 (stereo not drawn)	31.6µM*
Cc1nn(-c2ccccc2)c(Oc2ccc(F)cc2F)c1CCC(=O)N(C)C(C)C	i
CN(C)CC(O)COc1ccc(NC(=O)Nc2cccc(F)c2)cc1 (stereo not drawn)	i
CN(C)S(=O)(=O)c1ccc2c(c1)cc(C(=O)NCC1CCCO1)n2C (stereo not drawn)	i

Bioassay records deposited in PubChem BioAssay by National Center for Advancing Translational Sciences (NCATS).
